A short description of assay [1]: TOX21_p53_BLA_p2_viability: Viability Assessment in the Tox21 HCT-116 p53 Agonism Beta-lactamase Assay, Phase 2 (AID 2283591).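 Also: compound exposure lasted 16 h at 37 °C; actives lower the ATP signal meaning cytotoxicity.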 The gist of the method: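 Cytotoxicity readout: CellTiter-Glo ATP luminescence, 30 min at room temperature, after the beta-lactamase read. Cells were HCT116 exposed 16 h at 37C to compounds pin-transferred at 217-fold dilution from DMSO stocks.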

The target in assay [2] is Cellular tumor antigen p53 (Homo sapiens) (UniProt P04637). Nature of the assay: TOX21_p53_BLA_p2_ratio: Tox21 HCT-116 p53 Agonism Beta-lactamase Assay, Ratio, Phase 2 (AID 2283592). The gist of the method: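 Read-out is the blue/green (460/530 nm, 405 nm excitation) ratio after 2 h CCF4-AM loading, fitted as gain versus DMSO. Compounds, pinned at 217-fold dilution from DMSO stocks, stayed 16 h on HCT-116 beta-lactamase reporter cells seeded 5 h earlier.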

Assay [3] in a line: TOX21_p53_BLA_p3_viability: Viability Assessment in the Tox21 HCT-116 p53 Agonism Beta-lactamase Assay, Phase 3 (AID 2283593).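 Also: cells exposed to compound for 16 h before reading.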 The gist of the method:
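Cellular ATP was quantified by CellTiter-Glo luminescence, read after 30 min at room temperature. Beforehand, HCT116 cells (4000/well) received compound 5 h post-seeding, 217-fold diluted from DMSO, then incubated 16 h at 37C.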

Assay [4] addresses Cellular tumor antigen p53 (Homo sapiens) (UniProt P04637). As to the kind of experiment: TOX21_p53_BLA_p3_ratio: Tox21 HCT-116 p53 Agonism Beta-lactamase Assay, Ratio, Phase 3 (AID 2283596). The gist of the method:
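Cells were seeded at 4000/well, rested 5 h at 37C, then dosed with DMSO compound solutions (217-fold dilution) for 16 h. CCF4-AM substrate was loaded for 2 h at room temperature, and the 460/530 nm emission ratio was fitted for gain of signal versus DMSO.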

Assay [5] is described as follows: TOX21_p53_BLA_p4_viability: Viability Assessment in the Tox21 HCT-116 p53 Agonism Beta-lactamase Assay, Phase 4 (AID 2283597).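 Also: hits lower the luminescence signal meaning cytotoxicity.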 The gist of the method: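 Cytotoxicity as reduced cellular ATP (CellTiter-Glo luminescence, 30 min room temperature), measured in the same wells following the CCF4 FRET p53 reading. Human HCT-116 cells received compounds in DMSO (217-fold dilution) for 16 h.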

In assay [6] the target is Cellular tumor antigen p53 (Homo sapiens) (UniProt P04637). Nature of the assay: TOX21_p53_BLA_p5_ratio: Tox21 HCT-116 p53 Agonism Beta-lactamase Assay, Ratio, Phase 5 (AID 2283599). An outline of the steps: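 Beta-lactamase reporter ratio (blue 460 nm over green 530 nm, 405 nm excitation) after 2 h CCF4-AM loading, in HCT-116 cells exposed 16 h at 37 C to compounds pinned at 217-fold dilution. Increases relative to DMSO baseline scored.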

The nature of assay [7]: TOX21_p53_BLA_p5_viability: Viability Assessment in the Tox21 HCT-116 p53 Agonism Beta-lactamase Assay, Phase 5 (AID 2283600). The gist of the method: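 Viability came from CellTiter-Glo ATP luminescence, read after 30 min at room temperature. Before this, HCT-116 p53-bla cells (4000/well) had 16 hours of compound exposure at 37C, with DMSO stocks diluted 217-fold on transfer.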

For assay [8], the target named is Cellular tumor antigen p53 (Homo sapiens) (UniProt P04637). Nature of the assay: TOX21_p53_BLA_p4_ratio: Tox21 HCT-116 p53 Agonism Beta-lactamase Assay, Ratio, Phase 4 (AID 2283601). The gist of the method:
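Signal is the blue/green (460nm/530nm) ratio of cleaved versus uncleaved CCF4-AM substrate, read after 2 h substrate loading. Cells were HCT116 carrying the p53-responsive beta-lactamase reporter, dosed 16 h at 37C, 5% CO2; CellTiter-Glo measured in parallel.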

Structures are written as SMILES. Inconclusive results are not listed. Activity calls are given as the source filed them. The calls were made as follows: active = hit-call score of the fitted dose curve at least 0.9, where 1 is the maximum; inconclusive = response in the unintended direction; inactive = score below 0.9.

Sequence of Cellular tumor antigen p53 (Homo sapiens) (P04637 whole entry, looked up): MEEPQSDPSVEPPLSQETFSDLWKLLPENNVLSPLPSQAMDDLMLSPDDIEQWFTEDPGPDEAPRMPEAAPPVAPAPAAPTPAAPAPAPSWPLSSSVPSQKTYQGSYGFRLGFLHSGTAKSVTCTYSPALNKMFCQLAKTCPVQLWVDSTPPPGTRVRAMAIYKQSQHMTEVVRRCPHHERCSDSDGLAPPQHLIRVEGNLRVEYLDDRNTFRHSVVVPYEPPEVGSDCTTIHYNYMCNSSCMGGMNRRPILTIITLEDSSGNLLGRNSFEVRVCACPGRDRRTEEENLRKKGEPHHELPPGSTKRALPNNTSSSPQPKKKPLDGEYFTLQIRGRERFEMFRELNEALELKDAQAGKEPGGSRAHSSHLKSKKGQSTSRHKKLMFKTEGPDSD

Regarding `O=C(Nc1ccc(Oc2ccc(Cl)cc2)c(Cl)c1)c1cc(I)cc(I)c1O`, the AC50 in assay [1] is 4.23 µM (active); in assay [2] it was 4.05 µM (active); in assay [3] it was 2.64 µM (active); in assay [4], 3.93 µM (active); in assay [5] it was 2.3 µM (active); in assay [6] it was 10.2 µM (active). In addition, in assay [8], the AC50 was 8.12 µM (active). For the same compound, the result in assay [7] was inactive.
Turning to `CC(C)(C)OC(=O)N1C[C@@H](F)C[C@H]1C(=O)O`, the compound was classed as inactive in assay [1], in assay [2], in assay [3], in assay [4], in assay [5] and in assay [6]. The result in assay [7] and in assay [8] was inactive.
Regarding `COc1cc(-c2ccc(-[n+]3nc(-c4ccccc4)nn3-c3ccc([N+](=O)[O-])cc3)c(OC)c2)ccc1-[n+]1nc(-c2ccccc2)nn1-c1ccc([N+](=O)[O-])cc1`, the half-maximal activity concentration (AC50) in assay [1] was 13 µM (active); in assay [2], 19.1 µM (active); in assay [3], 21.3 µM (active); in assay [4], 36.5 µM (active); in assay [5] it was 11.4 µM (active); in assay [6], 21.7 µM (active). Further, the AC50 is 17.6 µM (active) in assay [7] and 18 µM (active) in assay [8].
In the case of `OC1(c2ccc(Cl)c(C(F)(F)F)c2)CCN(CCCC(c2ccc(F)cc2)c2ccc(F)cc2)CC1`, the AC50 in assay [1] is 12.8 µM (active); in assay [2] it was 19.6 µM (active); in assay [3], 30.7 µM (active); in assay [4] it was 40.1 µM (active); in assay [5], 20 µM (active); in assay [6], 43.2 µM (active). For the same compound, the results for the AC50 in assay [7] and in assay [8] were 37.6 µM (active) and 34.1 µM (active), respectively.
For the compound `CCOC(=O)/C=C(C)/C=C/C=C(C)/C=C/c1c(C)cc(OC)c(C)c1C`, the call in assay [1], in assay [2], in assay [3], in assay [4], in assay [5] and in assay [6] was inactive. Besides, the result in assay [7] and in assay [8] was inactive.
As for `NC(=O)Nc1ccc(Cl)c(Cl)c1`, the outcome in assay [1], in assay [2], in assay [3], in assay [4], in assay [5] and in assay [6] was inactive. The result in assay [7] and in assay [8] was inactive.
Regarding `CC(=O)NCc1c(I)c(NC(C)=O)c(I)c(C(=O)O)c1I`, the call in assay [1], in assay [2], in assay [3], in assay [4], in assay [5] and in assay [6] was inactive. In addition, the result in assay [7] and in assay [8] was inactive.
In the case of `O=CC=C(c1ccccc1)c1ccccc1`, the call in assay [1], in assay [4], in assay [6], in assay [7] and in assay [8] was inactive. Also, the AC50 was 46.4 µM (active) in assay [2], 47.3 µM (active) in assay [3] and 29.8 µM (active) in assay [5].
`CC=C(C(=CC)c1ccc(O)cc1)c1ccc(O)cc1`: the compound was classed as inactive in assay [1], in assay [2], in assay [3], in assay [5], in assay [6] and in assay [7]. The AC50 in assay [4] is 4.02 µM (active); in assay [8] it was 3.75 µM (active).
For `CCC(C)Nc1ccc(NC(C)CC)cc1` (stereo unspecified), the AC50 is 15.1 µM (active) in assay [1]; 22.4 µM (active) in assay [3]; 46.8 µM (active) in assay [4]; 19.2 µM (active) in assay [5]; 30.1 µM (active) in assay [7]. In addition, the result in assay [2], in assay [6] and in assay [8] was inactive.
For the compound `Oc1c(Br)cc(Br)c2cccnc12`, the outcome in assay [1], in assay [3], in assay [4], in assay [6], in assay [7] and in assay [8] was inactive. The AC50 is 5.02 µM (active) in assay [2] and 7.62 µM (active) in assay [5].
For `CCc1cccc(CC)c1NC(=O)CN(CC(=O)O)CC(=O)O`, the outcome in assay [1], in assay [2], in assay [3], in assay [4], in assay [5] and in assay [6] was inactive. The compound was called inactive in assay [7] and in assay [8].
For the compound `Nc1ccc(S(=O)(=O)Nc2ccc(Cl)nn2)cc1`, the outcome in assay [1], in assay [2], in assay [3], in assay [4], in assay [5] and in assay [6] was inactive. Moreover, the outcome in assay [7] and in assay [8] was inactive.
Consider `CS(=O)(=O)Nc1ccc([N+](=O)[O-])cc1Oc1ccccc1`, for which the compound was classed as inactive in assay [1], in assay [2], in assay [3], in assay [4], in assay [5] and in assay [6]. Moreover, the result in assay [7] and in assay [8] was inactive.
With `c1ccc(OCc2ccc(CCCN3CCOCC3)cc2)cc1`, the result in assay [1], in assay [2], in assay [3], in assay [4], in assay [5] and in assay [6] was inactive. Besides, the compound was classed as inactive in assay [7] and in assay [8].
As to `COc1nc(N)nc2c1ncn2[C@@H]1O[C@H](CO)[C@@H](O)[C@@H]1O`, the result in assay [1], in assay [2], in assay [3], in assay [4], in assay [5] and in assay [6] was inactive. For the same compound, the compound was classed as inactive in assay [7] and in assay [8].
For `Nc1cnn([C@@H]2O[C@H](CO)[C@@H](O)[C@H]2O)c(=O)n1`, the outcome in assay [1], in assay [3], in assay [5] and in assay [7] was inactive. Besides, the concentration at half-maximal activity (AC50) in assay [2] is 3.04 µM (active); in assay [4], 2.28 µM (active); in assay [6], 6.26 µM (active); in assay [8], 1.34 µM (active).
For the compound `Cc1cnc(C(=O)O)c[n+]1[O-]`, the result in assay [1], in assay [2], in assay [3], in assay [4], in assay [5] and in assay [6] was inactive. The outcome in assay [7] and in assay [8] was inactive.
Consider `CCCCCCCCCCCCCC[n+]1ccc(C)cc1`, for which the result in assay [1], in assay [3], in assay [5], in assay [6], in assay [7] and in assay [8] was inactive. For the same compound, the concentration at half-maximal activity (AC50) in assay [2] was 20.1 µM (active); in assay [4] it was 27.5 µM (active).
In the case of `O=C(O)CCC(=O)C(=O)O`, the compound was called inactive in assay [1], in assay [2], in assay [3], in assay [4], in assay [5] and in assay [6]. Further, the result in assay [7] and in assay [8] was inactive.
Consider `O=C(NCC1CCCCN1)c1cc(OCC(F)(F)F)ccc1OCC(F)(F)F` (stereo unspecified), for which the compound was classed as inactive in assay [1], in assay [2], in assay [3], in assay [4], in assay [5] and in assay [6]. The compound was classed as inactive in assay [7] and in assay [8].
Take `C/C(=C(\CCOC(=O)c1ccccc1)SS/C(CCOC(=O)c1ccccc1)=C(/C)N(C=O)Cc1cnc(C)nc1N)N(C=O)Cc1cnc(C)nc1N`: the result in assay [1], in assay [2], in assay [3], in assay [4], in assay [5] and in assay [6] was inactive. Moreover, the compound was called inactive in assay [7] and in assay [8].

As a reminder, the AC50 is the concentration giving half of the maximal activity seen.
